For the first assay, the target named is COPS8. Put plainly: pooled miR-30 sensor sort-seq; sequence = guide strand. Particulars: shRNA.
Sequence ATTCTTTGTCCTACTGACCAAA registered a sensor-assay potency score (higher = more potent) of -1.48.
On the same count and under the same terms, then TTGTTGCATCTCTAAGTGCTTC, with -1.16; and TTGCAGATTTTATAGCAGGTGG, with -0.905.
Same read-out and setting: the value for TTACATTTCTACGTTTGTCAGT was -0.228; that for TTTTTGAAACTAAAGGCGCTTT was -0.00727; that for TTTCTGGGCAGAACCATTCTTG was -0.632.
Still for that read-out and setting: the value for TTGATGGTTGTATAGATCCCAG was -1.45; that for TATGGAGCAAATATAAAGCTAG was -0.121.
Consider TATTTTATCACATAGTAAGGAA, for which the sensor-assay potency score (higher = more potent) was -0.329.
Turning to TTTTCCAAAGATATCTTGCATT, the sensor-assay potency score (higher = more potent) was -0.738.
The sequence TTCTTTTCCAAAGATATCTTGC registered a sensor-assay potency score (higher = more potent) of -0.431.
The same measure, in the same setting: then TAGAAGCTGACCATACACTGGG, with 0.625.

The next assay deals with COQ3. The description is as above. Particulars: shRNA.
TTGAAAACATCAGATATCCAAG gave a sensor-assay potency score (higher = more potent) of -0.816.
The same measure, in the same setting: then TTAATCTGTAGAGTCCCACTGA, with 0.477.
Sequence TAGAGCATTCCTACCACTGTTT yielded a sensor-assay potency score (higher = more potent) of -0.0231.
The sequence AAACAGGAAAAGATCGTCCTGT yielded a sensor-assay potency score (higher = more potent) of 0.479.
Still for that read-out and setting: the value for TACCTGAAACTCTTTATTCTGT was -0.297; that for TAGGATTTGAACCATATGGTTC was -0.787.
As for TTAATGTTCTCATCCACAGGGT, the sensor-assay potency score (higher = more potent) is 0.284.
Still for that read-out and setting: then TAACACTTGACAGCAGCACTGT, with -0.0361.
For TATGGTTCTGTATTCATTGAAA, the sensor-assay potency score (higher = more potent) is -1.12.
Same read-out and setting: then TTCTTCACATAAACCGCCGAGG, with -1.27; and TAGTAATGAATAAAGAACCACC, with -0.744; and TTAGCTTGGAGCTCTTCTGTTT, with -0.684.
Also: reference of the scale not given here.
